This is one part of a sample in which hits are shown more often than they occur.
IDE exosite FP – insulin-degrading enzyme (human) exo-site inhibition; P14735; purified IDE, FL-6b probe fluorescence polarization; stronger effect = lower value; z-score at 20 µM; actives 6.3% (n = 17,000); AID 1259349;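 active = z-score of -3 or lower, meaning strong loss of probe binding signal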;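 note: His-tagged human IDE residues 42-1019 made in E. coli with 30 nM FL-6b probe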
Of the large screens only hits and unclear results are named; the others gave an inactive call.

CCC(=O)N1[C@H](CO)[C@H](c2ccccc2)[C@@H]1CN(CC)C(=O)c1ccc(F)cc1	none
C[C@@H]1CN([C@@H](C)CO)C(=O)c2ccccc2-c2ccccc2CO[C@@H]1CN(C)Cc1ccccc1C(F)(F)F	none
Cc1ccccc1-c1ccc([C@@H]2[C@H](CO)N3C(=O)CN(C(=O)NC4CCCC4)C[C@@H]23)cc1	IDE exosite FP -8.1
CN(C)C(=O)c1cccc(-c2ccc([C@@H]3[C@H](CO)N4CCCCN(CC5CCOCC5)C[C@@H]34)cc2)c1	none
CN1c2ccc(-c3ccccc3F)cc2[C@@H]2[C@@H](CCN2C(=O)Nc2cc(F)ccc2F)[C@@H]1CO	none
CCCNC(=O)N1CC(=O)N2[C@H](CO)[C@H](c3ccc(-c4ccncc4)cc3)[C@@H]2C1	none
CCN(C[C@H]1[C@H](c2ccccc2)[C@@H](CO)N1C(=O)COC)S(C)(=O)=O	none
O=C(C[C@H]1CC[C@@H]2[C@H](COC[C@@H](O)CN2CCC(F)(F)F)O1)NCC1CC1	none
O=C(c1cccnc1)N1CC(=O)N2[C@H](C1)[C@@H](c1ccc(-c3ccc(F)cc3)cc1)[C@@H]2CO	none
Cc1cccc(S(=O)(=O)N2CCCCN3[C@H](CO)[C@H](c4ccc(C#C[C@H](C)O)cc4)[C@@H]3C2)c1	none
O=C(C1CCC1)N1C[C@@H]2N[C@H](C1)C2c1ccc(/C=C/c2ccccc2)cc1 (stereo partly drawn)	none
O=C(c1ccc(F)cc1)N1CC(=O)N2[C@H](C1)[C@H](c1ccc(/C=C/c3ccccc3)cc1)[C@@H]2CO	none
CO[C@@H]1CN(C)C(=O)c2cc(NC(=O)Nc3c(C)noc3C)ccc2OC[C@H](C)NC[C@@H]1C	none
Cc1noc(C)c1S(=O)(=O)N(C)C[C@H]1OCCCC[C@@H](C)Oc2ccc(NC(=O)CCC(F)(F)F)cc2C(=O)N([C@@H](C)CO)C[C@H]1C	none
O=C(c1ccc2c(c1)OCO2)N1C[C@@H]2[C@H](c3ccccc31)[C@@H](CO)N2Cc1cccnc1	none
N#C[C@H]1[C@H](c2ccc(C3=CCCCC3)cc2)[C@@H](CO)N1C(=O)c1ccccn1	none
COc1ccc(NC(=O)N2CC(=O)N3[C@H](CO)[C@@H](c4ccc(C5=CCCC5)cc4)[C@@H]3C2)cc1	none
COc1cccc(-c2ccc([C@@H]3[C@H]4CN(C(=O)CN5CCOCC5)CC(=O)N4[C@H]3CO)cc2)c1	IDE exosite FP -5.5
COc1cccc(C#Cc2ccc([C@H]3[C@H](CO)N4C(=O)CN(C(=O)Cc5ccccc5)C[C@@H]34)cc2)c1	none
CO[C@H]1CC[C@H]2CCOc3c(C#N)cccc3C(=O)N(C)C[C@H](c3ccccc3)CC(=O)N(C)C[C@H]1O2	none
O=C(c1ccccc1F)N1CC(=O)N2[C@H](C1)[C@@H](c1ccc(C#Cc3ccc(F)cc3)cc1)[C@@H]2CO	none
O=C(Nc1cc(F)ccc1F)N1CCCCN2[C@H](CO)[C@H](c3ccc(-c4cncnc4)cc3)[C@@H]2C1	none
C/C=C/c1ccc([C@@H]2[C@H](CO)N(C(=O)CC)[C@H]2CNC(=O)c2ccncc2)cc1	none
CC(C)NC(=O)N1CCCCN2[C@@H](CO)[C@H](c3ccc(C#Cc4ccccc4)cc3)[C@@H]2C1	IDE exosite FP -11
N#C[C@@H]1N[C@H](CO)[C@H]1c1ccc(-c2ccccc2F)cc1	none
O=C(c1cccc(F)c1)N1CC(=O)N2[C@@H](CO)[C@@H](c3ccc(-c4cccnc4)cc3)[C@@H]2C1	none
Cc1cccc(-c2ccc([C@H]3[C@H](CO)N4CCCCN(C(=O)c5ccncc5)C[C@@H]34)cc2)c1	none
O=C(NC1CCCCC1)N1CC(=O)N2[C@H](CO)[C@@H](c3ccc(-c4ccccc4)cc3)[C@H]2C1	IDE exosite FP -5.2
COc1ccc(-c2ccc([C@H]3[C@H](CO)N[C@@H]3C#N)cc2)cc1	none
Cc1cccc(-c2ccc([C@@H]3[C@@H](CO)N4CCCCN(C(=O)NC(C)C)C[C@@H]34)cc2)c1	IDE exosite FP -5.5
C[C@@H]1CN([C@@H](C)CO)C(=O)c2c(c3ccccc3n2C)-c2ccccc2CO[C@@H]1CN(C)C	none
CCCC#Cc1ccc([C@@H]2[C@@H](CO)N3C(=O)CN(C(=O)c4ccc(F)cc4)C[C@@H]23)cc1	none
CNC[C@H]1OCCCC[C@H](C)Oc2ccc(NS(=O)(=O)c3ccc(F)cc3)cc2C(=O)N([C@H](C)CO)C[C@H]1C	none
O=C(c1ccc2c(c1)OCO2)N1CC(=O)N2[C@H](CO)[C@H](c3ccc(C#Cc4ccccc4)cc3)[C@H]2C1	none
O=C(c1ccccc1)N1CC(=O)N2[C@H](CO)[C@H](c3ccc(C#Cc4ccccc4)cc3)[C@@H]2C1	none
O=C(C[C@@H]1C[C@H]2c3cc(NS(=O)(=O)c4ccc(F)cc4)ccc3O[C@H]2[C@@H](CO)O1)N1CCc2ccccc2C1	none
CN1C[C@@H]2[C@H](c3ccccc31)[C@@H](CO)N2Cc1ccccc1Cl	none
Cc1ccccc1-c1ccc([C@H]2[C@H](CO)N3C(=O)CN(C(=O)Nc4cccc(F)c4)C[C@@H]23)cc1	IDE exosite FP -3

Assay outcomes: PubChem, Broad Institute
